An excerpt weighted towards active compounds, which were near 0.64% of everything screened.
BLM inh-1: qHTS Assay for Inhibitors of Bloom's syndrome helicase (BLM); RecQ-like DNA helicase BLM (Homo sapiens), P54132; recombinant BLM DNA unwinding, fluorescence dequenching; 350,000 tested, 0.2% active; AID 2528, 2010; Potency, µM (doses to about 56.1 µM), inactives show at the top dose activity change, negative = inhibition, usual class: inhibitors;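 also: plate controls were vehicle for no effect and no enzyme for full effect; nearly all actives have a fitted effect of over 35% in size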
Target sequence (P54132 whole entry, looked up): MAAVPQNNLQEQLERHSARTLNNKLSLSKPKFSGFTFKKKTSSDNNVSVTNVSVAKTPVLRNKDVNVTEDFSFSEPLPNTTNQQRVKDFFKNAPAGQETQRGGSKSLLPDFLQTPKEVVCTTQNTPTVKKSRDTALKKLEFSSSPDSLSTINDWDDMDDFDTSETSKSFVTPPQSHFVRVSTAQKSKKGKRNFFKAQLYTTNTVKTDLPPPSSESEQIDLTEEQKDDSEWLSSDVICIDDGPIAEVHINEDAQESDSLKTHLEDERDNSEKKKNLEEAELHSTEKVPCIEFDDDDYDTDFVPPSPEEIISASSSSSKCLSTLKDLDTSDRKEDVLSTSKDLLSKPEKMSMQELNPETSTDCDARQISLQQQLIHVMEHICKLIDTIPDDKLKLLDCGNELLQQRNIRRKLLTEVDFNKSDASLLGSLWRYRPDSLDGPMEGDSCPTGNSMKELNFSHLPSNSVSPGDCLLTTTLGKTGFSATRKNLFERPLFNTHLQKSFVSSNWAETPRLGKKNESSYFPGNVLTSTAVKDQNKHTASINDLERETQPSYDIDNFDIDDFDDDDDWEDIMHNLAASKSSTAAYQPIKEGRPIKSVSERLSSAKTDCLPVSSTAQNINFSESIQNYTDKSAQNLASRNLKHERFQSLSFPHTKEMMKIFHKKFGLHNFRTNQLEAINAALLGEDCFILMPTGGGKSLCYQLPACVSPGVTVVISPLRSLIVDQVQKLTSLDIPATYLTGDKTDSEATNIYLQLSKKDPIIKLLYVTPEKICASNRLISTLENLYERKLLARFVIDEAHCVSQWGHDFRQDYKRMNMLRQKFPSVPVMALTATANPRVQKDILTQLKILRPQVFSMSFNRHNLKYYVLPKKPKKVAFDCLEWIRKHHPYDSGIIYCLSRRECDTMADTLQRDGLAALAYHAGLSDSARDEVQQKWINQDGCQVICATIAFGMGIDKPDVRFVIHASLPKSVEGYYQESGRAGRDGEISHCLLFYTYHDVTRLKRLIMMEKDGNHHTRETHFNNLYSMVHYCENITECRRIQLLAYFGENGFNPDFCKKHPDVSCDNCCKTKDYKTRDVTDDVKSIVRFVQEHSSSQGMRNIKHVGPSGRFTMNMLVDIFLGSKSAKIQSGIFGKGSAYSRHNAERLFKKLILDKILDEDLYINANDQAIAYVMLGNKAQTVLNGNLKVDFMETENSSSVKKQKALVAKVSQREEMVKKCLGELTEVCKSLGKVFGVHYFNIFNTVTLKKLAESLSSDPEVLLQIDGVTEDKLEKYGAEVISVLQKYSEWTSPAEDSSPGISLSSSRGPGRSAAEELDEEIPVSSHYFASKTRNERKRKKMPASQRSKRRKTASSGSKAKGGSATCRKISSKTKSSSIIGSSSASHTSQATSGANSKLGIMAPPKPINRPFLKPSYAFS
TR SRC2 fluor cs: Total Fluorescence Counterscreen for Inhibitors of the Interaction of Thyroid Hormone Receptor and Steroid Receptor Coregulator 2; TRb/SRC2 Texas Red total fluorescence interference; Potency, µM (titrated, usually from 106 µM), inactives show at the highest dose fluorescence change, negative = quenching; AID 1479, 2009; 280,000 tested, 0.29% active; active = well fitted curve in either direction with a large enough effect; inconclusive = small, poorly fitted or top-dose-only effect
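Flags fluorescent or light-absorbing compounds by total fluorescence, S + 2P, at 555 nm excitation and 632 nm emission. Mixture: 20 nM Texas Red SRC2 peptide, 0.6 uM human TRb LBD, 1 uM T3, 5% DMSO; compound exposure 5 h at ambient temperature.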
TRb SRC2 PPI: qHTS for Inhibitors of the Interaction of Thyroid Hormone Receptor and Steroid Receptor Coregulator 2; Thyroid hormone receptor beta (Homo sapiens), P10828; TRbeta-SRC2 peptide binding, fluorescence polarization; receptor liganded with 1 µM T3; Potency, µM (doses to about 106 µM), for inactives: at the top dose activity change, negative = inhibition, actives largely listed as inhibitors; 280,000 tested, 0.065% active; AID 1469, 2008;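 also: plate controls were bound peptide for no effect and peptide without receptor for full effect; nearly all actives have a fitted effect of over 50% in size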
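Each compound concentration gave % activity, normalized to unbound and bound Texas Red SRC2 controls, from polarization read after 5 hr ambient incubation with T3-loaded human TRb LBD.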
RECQ1 helicase: qHTS Assay for Inhibitors of RecQ-Like Dna Helicase 1 (RECQ1); ATP-dependent DNA helicase Q1 (Homo sapiens), P46063; RECQ1 DNA unwinding, red fluorescence kinetic read; Potency, µM (titrated, usually from 57.3 µM), for the others: at the highest dose activity, negative = inhibition, most hits filed as inhibitors; 240,000 tested, 0.54% active; AID 2549, 2010;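 also: plate controls were vehicle for no effect and no enzyme for full effect; nearly all actives have a fitted effect of over 30% in size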
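50 nM RECQ1T1 preincubated 15 min with compound in Tris pH 8.0 buffer with MgCl2, DTT, Tween-20 and 2.5 ug/ml poly(dI-dC); started with 200 nM TAMRA/BHQ-2 forked duplex and 2 mM ATP. Unwinding read as fluorescence (525/598 nm), two reads 2 h apart.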
BLM inh-2: qHTS Confirmation Assay for Inhibitors of Bloom's syndrome helicase (BLM) | Potency, µM, inactives show max response, negative = inhibition, most hits filed as inhibitors | BLM DNA unwinding, fluorescence quenching, biochemical | shares compounds with BLM inh-1 | 220 tested, 40% active;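 also: strand separation dequenches TAMRA so unwinding raises red fluorescence; series mostly up to about 69 µM; nearly all actives have a fitted effect of over 45% in size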
Starred values were filed as active, the others as inactive; i = inactive; ? = inconclusive; nt = no result shown; ! = a repeat was not active; [ ] = remark or other dose. Unless noted, calls follow the shape of the dose curve; as a rule, active = well fitted curve in the direction sought with a large enough effect; inconclusive = small, poorly fitted or top-dose-only effect, or another doubt; inactive = no such curve, though single readings can be large; an effect the other way counts as inactive or inconclusive. Unless noted, % is scaled to controls: 0 for no effect and ±100 for the full control effect; potency is read from the fitted curve at half-maximal effect.

SMILES | BLM inh-1 | TR SRC2 fluor cs | TRb SRC2 PPI | RECQ1 helicase | BLM inh-2
Cc1ccc(-n2nc(C)c3c2OC(N)=C(C#N)C3c2ccco2)cc1 (centres undefined) | -2% | -3% | -12% | -5% | nt
O=C1Nc2ccc(I)cc2/C1=C/c1cc(Br)c(O)c(Br)c1 | ? | ? | 5% | 25µM*! | 96µM*
CN(C)c1cc(Cl)c2nonc2c1N | 35µM* | -6% | ? | 28µM* | ?
CCc1nnc(SCC(=O)N2CCCc3ccccc32)nc1CC | 1% | 4% | 2% | -3% | nt
C=C[Si](OCCOC)(OCCOC)OCCOC | nt | -2%[201 µM] | -3%[201 µM] | nt | nt
O=C(OCC(=O)N1CCN(C(=O)c2ccco2)CC1)c1cc(-c2ccco2)nc2ccccc12 | 8.9µM* | -23% | 10% | 13µM* | ?
COC(=O)c1ccc(NC(=O)C(=O)NCC(c2cccnc2)N2CCN(c3ccccc3)CC2)cc1 (centres undefined) | -6% | -1% | 0% | nt | nt
O=[N+]([O-])c1ccc(O)cc1C(F)(F)F | nt | 1%[201 µM] | -9%[201 µM] | nt | nt
COc1cc(/C=C(\C#N)C(=O)c2ccc(O)c(O)c2)cc(I)c1O | nt | -6% | -5% | 0.89µM* | nt
CCOc1cc(/C=N/NC(=O)c2ccc(-c3csc(Nc4ccc(C)cc4)n3)cc2)ccc1OCC(=O)O | 16µM* | -10% | 4% | -7% | 32µM*
CCCc1nc2ccccc2c(=O)n1-c1ccc(C(=O)OCC)cc1 | 7.9µM* | -1% | -6% | 8% | -6%
O=C(COc1ccc(/C=C\[N+](=O)[O-])cc1)N1CCOCC1 | 0% | -1% | -5% | 32µM* | nt
CCc1ccc(NC(=O)CSc2nc(NS(=O)(=O)c3ccccc3)cc(=O)[nH]2)cc1 | 16µM* | -6% | 6% | 13µM* | 3%
COc1ccccc1N1CCN(S(=O)(=O)c2c(C)nc3sccn3c2=O)CC1 | 0% | -1% | -9% | nt | nt
Cc1nc2ccc3nc(NC(=O)c4ccc5c(c4)OCCO5)sc3c2s1 | -9% | -2% | 3% | -3% | ?
COc1ccc2nc3cccc(OC)c3nc2c1 | 3.5µM* | -12% | ? | 1% | 10%
COc1cc(/C=C2\SC(=S)N(C(C(=O)O)c3ccccc3)C2=O)ccc1O (centres undefined) | -8% | 16% | ? | 22µM* | nt
COC(=O)c1ccccc1NC(=O)c1nc(-c2ccc(Cl)cc2)n2c1CCCCC2 | -5% | 20µM*[quencher] | -9% | nt | nt
COc1ccc2c(c1)c(C1=C(c3c[nH]c4ccccc34)C(=O)NC1=O)cn2CCCN(C)C | -13% | -11% | -1% | -23% | nt
CC(=O)OCCn1c2nc(=O)[nH]c(=O)c-2nc2cc(C)c(C)cc21 | -3% | -6% | -7% | -5% | nt
O=c1cc(-c2ccccc2)oc2cc(O)c(O)c(O)c12 | 16µM*! | 45µM*![quencher] | ? | 28µM* | nt
O=C(CNC(=O)/C=C/c1ccco1)N=Nc1c(O)[nH]c2ccccc12 | 20µM* | nt | nt | nt | 20µM*
Cc1cc(C)c2c(n1)nn1c(C)c(CCC(=O)Nc3cccc(C)c3C)c(C)nc21 | -3% | -2% | -8% | nt | nt
COc1ccc(-c2nc3ccccc3c(=O)n2N)cc1 | -1% | 0% | -6% | i | nt
O=C1C(N2CCOCC2)=C(n2nnc3ccccc32)C(=O)c2ccccc21 | 35µM* | -10% | ? | -19% | ?
SMILES | BLM inh-1 | TR SRC2 fluor cs | TRb SRC2 PPI | RECQ1 helicase | BLM inh-2
Cc1ccc2c(CN3CCN(C(=O)c4ccc(F)cc4)CC3)cc(=O)oc2c1 | 3% | 0% | -4% | nt | nt
O=C1OC(Nc2ncccn2)c2ccccc21 (centres undefined) | -5% | 0% | -10% | -11% | nt
COc1ccc(Cn2nnnc2C(c2cccs2)N2CCN(c3ccccc3)CC2)cc1 (centres undefined) | -11% | 0% | -19% | -16% | nt
Cc1sc2cc3c(c(C(=O)c4ccccc4)[n+]2c1C)-c1cccc2cccc-3c12 | 105% | 0% | -4% | -10% | nt
Fc1ccccc1Cc1cn2cc(-c3ccc(Cl)cc3)nc2s1 | -8% | 5% | 6% | nt | nt
Cc1cc2c(nc1C)CCCN2C[C@H](O)CN1CCCc2nc(-c3ccc(Br)cc3)ccc21 | 5%[12.4 µM] | -7%[11.2 µM] | -1%[11.2 µM] | 12%[11.5 µM] | nt
Cc1cc(-c2ccco2)c(C#N)c2nc3ccccc3n12 | 2.5µM* | -7% | 1% | i | ?
O=c1[nH][nH]c2c(N=Cc3ccccc3O)ccc(F)c12 | 28µM* | -24% | -10% | ? | ?
O=C(Cc1cccs1)Nc1ccc(S(=O)(=O)N2CCCC2)cc1 | 18µM* | -1% | 5% | 26% | ?
Cc1cc(=O)cc2oc3cc(N)c(-c4c(C)cc(O)cc4O)c(C)c3nc1-2 | 16µM* | ? | ? | -8% | 20µM*
Cc1ccc(/C=C/C(=O)NCc2ccco2)o1 | 3% | -1% | 2% | -15% | nt
Cc1c(C(=O)OCC2CCCO2)[nH]c2c1C(=O)CC(c1ccco1)C2 (centres undefined) | 14µM* | ? | 3% | 25µM* | 18µM*
O=C(COC(=O)c1c2c(nc3ccccc13)/C(=C/c1ccco1)CC2)NC1CCCC1 | 8.9µM* | ? | 17% | ? | ?
O=C(Nc1ccc(OC(F)(F)F)cc1)c1nc2ccccc2nc1N1CCCCC1 | -10% | ? | -10% | nt | nt
O=C(CSc1nnc(-c2ccncc2)n1Cc1ccco1)Nc1ccccc1Cl | -1% | 3% | 8% | -14% | nt
COC(=O)c1cc(=O)c(O)c2c(O)c(O)ccc2c1 | ? | ? | -2% | 8.9µM* | ?
O=C1Nc2cc(Cl)ccc2Oc2cc(Oc3ccccc3)ccc21 | -10% | -1% | 6% | nt | nt
Oc1ccc(N=Cc2ccc(OCc3ccccc3)cc2)cc1 | 32µM* | 13% | 40µM* | ? | -8%
CN1CCc2c(sc(NC(=O)c3cc4cc([N+](=O)[O-])ccc4s3)c2C(N)=O)C1 | 28µM* | -18% | -10% | ? | 29µM*
COc1cc(/C=N/NC(=O)COc2ccccc2[N+](=O)[O-])ccc1OC(=O)c1ccco1 | -7% | -4% | -4% | 3% | nt
O=C1NC(=O)/C(=C/c2cccc3ccccc23)S1 | 3% | nt | nt | nt | nt
CCNc1ncc2nc(-c3ccc(OC)cc3)c(=O)n(Cc3cccc(OC)c3)c2n1 | 0% | nt | nt | -6% | nt
O=C(COC(=O)C1(c2ccc(F)cc2)CCCC1)NCc1ccco1 | 22µM* | -3% | -2% | ? | -11%
COc1ccc(SCC(CC(C)C)N2CCN(CCc3ccccc3)CCC2=O)cc1 (centres undefined) | -9% | 1% | -4% | i | nt
S=c1[nH]nc(-c2ccco2)n1-c1ccccc1Cl | -6% | -5% | -6% | -6% | nt
CCn1c(SCC(N)=O)nc2sc3c(c2c1=O)CCN(C)C3 | 0.71µM* | 0% | 10% | 7% | 10%
C=C1CC[C@@H]2[C@](C)(CC[C@@H](O)[C@]2(C)CO)[C@@H]1C/C=C1/C(=O)OC[C@H]1O | nt | nt | nt | nt | 5%

From PubChem
